Results from the supplement of paper PMC10646978.
± gives the standard deviation.

Key:
Conditions in all cases: modulator concentration 10 µM
[1] = tested on: RAW-Dual (murine macrophage reporter line); assay: NF-kB reporter (SEAP) activity fold change vs agonist alone; higher = enhanced NF-kB activity
In short: (§1)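 Overnight stimulation with a PRR agonist followed pre-incubation for 1 hour at 37 °C with compound at 10 μM final. This was done in RAW-Dual murine macrophage reporter cells seeded at 50 000 per well in 384-well plates. NF-κB (SEAP, QUANTI-Blue absorbance at 620 nm) and IRF (Lucia luciferase, QUANTI-Luc luminescence) were read from the supernatant. Each reporter's fold change relative to the mean agonist-only control on the same plate was averaged over replicate plates.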

[2] = tested on: RAW-Dual (murine macrophage reporter line); assay: IRF reporter (Lucia luciferase) activity fold change vs agonist alone; higher = enhanced IRF activity
In short: as §1

[3] = tested on: RAW-Dual (murine macrophage reporter line); assay: viability score (confluency relative to resting cells, overnight) (fraction); higher = more viable, active = viable (0.7 or more)
In short: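 RAW-Dual macrophages in 384-well plates were exposed overnight to compound at 10 μM final. Confluency was imaged with IncuCyte, and two confluency masks were generated with IncuCyte software over all imaged wells. The viability score is confluency expressed relative to resting cells. Compounds were called viable if both masks exceeded 70% of resting cells.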

[4] = agonist: CpG ODN 1826 0.5 ug/mL

Compound: Cn1c(=O)cc(N2CCC[C@@H](N)C2)n(Cc2cc(F)ccc2C#N)c1=O.O=C(O)CCC(=O)O
- NF-kB reporter [1, 4]: 0.0816 ± 0.0048
- NF-kB reporter ([1]; agonist: LPS 0.1 ug/mL): 0.119 ± 0.014
- NF-kB reporter ([1]; agonist: MPLA […]): 0.376 ± 0.039
- IRF reporter ([2]; agonist: 3'3'-cGAMP 10 ug/mL): 0.0243 ± 0.0016
- IRF reporter ([2]; agonist: LPS 0.1 ug/mL): 0.262 ± 0.076
- IRF reporter ([2]; agonist: MPLA […]): 0.205 ± 0.069
- viability score [3]: 0.128 (inactive)

Compound: COc1ccc(C=NNC(=O)CSc2nnc(-c3ccncc3)n2-c2ccccc2)cc1OC
- NF-kB reporter [1, 4]: 1.05 ± 0.12
- NF-kB reporter ([1]; agonist: LPS 0.1 ug/mL): 1 ± 0.1
- NF-kB reporter ([1]; agonist: MPLA […]): 0.962 ± 0.034
- IRF reporter ([2]; agonist: 3'3'-cGAMP 10 ug/mL): 0.954 ± 0.05
- IRF reporter ([2]; agonist: LPS 0.1 ug/mL): 1.04 ± 0.07
- IRF reporter ([2]; agonist: MPLA […]): 1.01 ± 0.12
- viability score [3]: 0.998 (active)

Compound: COc1ccc(Br)c(C(=O)N2CCCC2CS(=O)(=O)c2ccccc2)c1 (stereo not drawn)
- NF-kB reporter [1, 4]: 0.982 ± 0.12
- NF-kB reporter ([1]; agonist: LPS 0.1 ug/mL): 1.08 ± 0.085
- NF-kB reporter ([1]; agonist: MPLA […]): 0.957 ± 0.075
- IRF reporter ([2]; agonist: 3'3'-cGAMP 10 ug/mL): 0.988 ± 0.051
- IRF reporter ([2]; agonist: LPS 0.1 ug/mL): 0.984 ± 0.098
- IRF reporter ([2]; agonist: MPLA […]): 0.876 ± 0.11
- viability score [3]: 1 (active)

Compound: Cc1cc(Cl)ccc1NC(=O)c1ccc(CN2CCN(c3ccccc3)CC2)cc1
- NF-kB reporter [1, 4]: 0.684 ± 0.053
- NF-kB reporter ([1]; agonist: LPS 0.1 ug/mL): 0.999 ± 0.07
- NF-kB reporter ([1]; agonist: MPLA […]): 0.978 ± 0.085
- IRF reporter ([2]; agonist: 3'3'-cGAMP 10 ug/mL): 0.803 ± 0.037
- IRF reporter ([2]; agonist: LPS 0.1 ug/mL): 1.07 ± 0.069
- IRF reporter ([2]; agonist: MPLA […]): 1.2 ± 0.11
- viability score [3]: 1.02 (active)

Compound: OCCSCCc1ccncc1
- NF-kB reporter [1, 4]: 1.03 ± 0.083
- NF-kB reporter ([1]; agonist: LPS 0.1 ug/mL): 1.05 ± 0.086
- NF-kB reporter ([1]; agonist: MPLA […]): 1.01 ± 0.047
- IRF reporter ([2]; agonist: 3'3'-cGAMP 10 ug/mL): 1.02 ± 0.23
- IRF reporter ([2]; agonist: LPS 0.1 ug/mL): 0.995 ± 0.07
- IRF reporter ([2]; agonist: MPLA […]): 1.02 ± 0.17
- viability score [3]: 1 (active)

Compound: CCCOCCOC(=O)C1=C(C)NC2=C(C(=O)CCC2)C1c1ccc(F)c(F)c1 (stereo not drawn)
- NF-kB reporter [1, 4]: 0.971 ± 0.081
- NF-kB reporter ([1]; agonist: LPS 0.1 ug/mL): 1.07 ± 0.1
- NF-kB reporter ([1]; agonist: MPLA […]): 0.851 ± 0.07
- IRF reporter ([2]; agonist: 3'3'-cGAMP 10 ug/mL): 1.09 ± 0.042
- IRF reporter ([2]; agonist: LPS 0.1 ug/mL): 1.41 ± 0.1
- IRF reporter ([2]; agonist: MPLA […]): 1.2 ± 0.12
- viability score [3]: 1.01 (active)

Compound: O=C1CN(C(=O)c2cc3ccccc3o2)c2ccccc2N1
- NF-kB reporter [1, 4]: 1.1 ± 0.35
- NF-kB reporter ([1]; agonist: LPS 0.1 ug/mL): 1.01 ± 0.052
- NF-kB reporter ([1]; agonist: MPLA […]): 1.21 ± 0.1
- IRF reporter ([2]; agonist: 3'3'-cGAMP 10 ug/mL): 0.992 ± 0.035
- IRF reporter ([2]; agonist: LPS 0.1 ug/mL): 1.03 ± 0.14
- IRF reporter ([2]; agonist: MPLA […]): 1.1 ± 0.14
- viability score [3]: 0.998 (active)

Compound: O=C(NC(Cc1cc(=O)[nH]c2ccccc12)C(=O)O)c1ccc(Cl)cc1 (stereo not drawn)
- NF-kB reporter [1, 4]: 1.4 ± 0.19
- NF-kB reporter ([1]; agonist: LPS 0.1 ug/mL): 1.19 ± 0.21
- NF-kB reporter ([1]; agonist: MPLA […]): 0.968 ± 0.055
- IRF reporter ([2]; agonist: 3'3'-cGAMP 10 ug/mL): 0.918 ± 0.03
- IRF reporter ([2]; agonist: LPS 0.1 ug/mL): 1.32 ± 0.16
- IRF reporter ([2]; agonist: MPLA […]): 1.09 ± 0.16
- viability score [3]: 0.992 (active)

Compound: COc1ccc(C(=O)Nc2sc3c(c2C(N)=O)CCCC3)cc1OC
- NF-kB reporter [1, 4]: 0.866 ± 0.067
- NF-kB reporter ([1]; agonist: LPS 0.1 ug/mL): 1.01 ± 0.056
- NF-kB reporter ([1]; agonist: MPLA […]): 1.09 ± 0.029
- IRF reporter ([2]; agonist: 3'3'-cGAMP 10 ug/mL): 0.694 ± 0.038
- IRF reporter ([2]; agonist: LPS 0.1 ug/mL): 0.942 ± 0.12
- IRF reporter ([2]; agonist: MPLA […]): 1.08 ± 0.14
- viability score [3]: 0.998 (active)

Compound: Cc1cc(=O)n2c(-c3cccc(NC(=O)C4CCCO4)c3)csc2n1 (stereo not drawn)
- NF-kB reporter [1, 4]: 1.25 ± 0.072
- NF-kB reporter ([1]; agonist: LPS 0.1 ug/mL): 1.04 ± 0.089
- NF-kB reporter ([1]; agonist: MPLA […]): 1.01 ± 0.037
- IRF reporter ([2]; agonist: 3'3'-cGAMP 10 ug/mL): 0.973 ± 0.093
- IRF reporter ([2]; agonist: LPS 0.1 ug/mL): 1.04 ± 0.11
- IRF reporter ([2]; agonist: MPLA […]): 0.936 ± 0.18
- viability score [3]: 0.999 (active)

Compound: CC(C)N(C)CCOC(=O)C(C)(c1ccccc1)c1ccccc1
- NF-kB reporter [1, 4]: 0.583 ± 0.047
- NF-kB reporter ([1]; agonist: LPS 0.1 ug/mL): 1.03 ± 0.068
- NF-kB reporter ([1]; agonist: MPLA […]): 0.957 ± 0.11
- IRF reporter ([2]; agonist: 3'3'-cGAMP 10 ug/mL): 0.902 ± 0.069
- IRF reporter ([2]; agonist: LPS 0.1 ug/mL): 1.09 ± 0.12
- IRF reporter ([2]; agonist: MPLA […]): 0.965 ± 0.17
- viability score [3]: 0.322 (inactive)

Compound: c1ccc2oc(SCCCCSc3nc4ccccc4o3)nc2c1
- NF-kB reporter [1, 4]: 0.959 ± 0.15
- NF-kB reporter ([1]; agonist: LPS 0.1 ug/mL): 1.06 ± 0.11
- NF-kB reporter ([1]; agonist: MPLA […]): 0.949 ± 0.089
- IRF reporter ([2]; agonist: 3'3'-cGAMP 10 ug/mL): 0.821 ± 0.037
- IRF reporter ([2]; agonist: LPS 0.1 ug/mL): 1.2 ± 0.12
- IRF reporter ([2]; agonist: MPLA […]): 1.4 ± 0.15
- viability score [3]: 1 (active)

Compound: COc1ccc(CNCc2ccc3ccccc3c2)cc1OC
- NF-kB reporter [1, 4]: 0.722 ± 0.064
- NF-kB reporter ([1]; agonist: LPS 0.1 ug/mL): 1 ± 0.07
- NF-kB reporter ([1]; agonist: MPLA […]): 0.943 ± 0.05
- IRF reporter ([2]; agonist: 3'3'-cGAMP 10 ug/mL): 0.784 ± 0.035
- IRF reporter ([2]; agonist: LPS 0.1 ug/mL): 1.04 ± 0.059
- IRF reporter ([2]; agonist: MPLA […]): 0.961 ± 0.2
- viability score [3]: 0.999 (active)

Compound: CN1CCN(C(=O)c2cc(-c3ccccc3)nc3ccccc23)CC1
- NF-kB reporter [1, 4]: 1.03 ± 0.11
- NF-kB reporter ([1]; agonist: LPS 0.1 ug/mL): 0.906 ± 0.059
- NF-kB reporter ([1]; agonist: MPLA […]): 0.957 ± 0.043
- IRF reporter ([2]; agonist: 3'3'-cGAMP 10 ug/mL): 0.941 ± 0.15
- IRF reporter ([2]; agonist: LPS 0.1 ug/mL): 0.923 ± 0.051
- IRF reporter ([2]; agonist: MPLA […]): 0.884 ± 0.081
- viability score [3]: 0.996 (active)
